Assay results taken from the supplement of paper PMC6555819.

Columns and labels:
Experiment in all cases: PBM binding z-score (relative to random genomic background probes); higher = stronger binding; sequences stand for … in GC…GCGATTGACAGCGTAGAATGAAGG
[1] = test system: RARb homodimer (NR concentration 270 nM)
Method in brief: (§1)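 Antibodies against each partner of ligand-free nuclear receptor dimers (one per run) detected binding on custom Agilent 4×180K protein-binding microarrays after 1 h incubation. The double-stranded probes had 34-nt variable regions carrying direct-repeat seeds, single-nucleotide variants, half-site ablations and random human genomic background sequences. Binding z-scores, from regression-normalized fluorescence, use the random background probes as reference.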

[2] = test system: RARg:RXRa (NR concentration 270 nM, RXRa partner concentration 90 nM)
Method in brief: as §1

[3] = test system: RARg homodimer (NR concentration 270 nM)
Method in brief: as §1

[4] = test system: RXRa DBDmut IVT, anti-RXR (DBD mutation: RXRa K156A/R161A, NR concentration 90 nM)
Method in brief: as §1

[5] = test system: RXRa homodimer (NR concentration 180 nM)
Method in brief: as §1

[6] = test system: THRa:RXRa (NR concentration 90 nM, RXRa partner concentration 90 nM)
Method in brief: as §1

[7] = test system: THRa homodimer (NR concentration 90 nM)
Method in brief: as §1

[8] = test system: VDR homodimer (NR concentration 270 nM)
Method in brief: as §1

**Q.** With GCTAGCAGGCCATTTGGGTCACTCATTGACGGGC as the sequence, how does the PBM binding z-score [1] read?
**A.** 1.77

**Q.** And the PBM binding z-score [2]?
**A.** 0.783

**Q.** And the PBM binding z-score [3]?
**A.** 1.14

**Q.** What about the PBM binding z-score [4] of the same sequence?
**A.** 0.292

**Q.** And the PBM binding z-score [5]?
**A.** 0.477

**Q.** And the PBM binding z-score [6]?
**A.** 1.69

**Q.** What about the PBM binding z-score [7] of the same sequence?
**A.** 0.799

**Q.** And the PBM binding z-score [8]?
**A.** 0.121

**Q.** ACTATTAGTTGAGACGAGGGCAACGGATAGGTTG was tested. Which PBM binding z-score [1] did it give?
**A.** 0.993

**Q.** And the PBM binding z-score [2]?
**A.** 0.638

**Q.** And the PBM binding z-score [3]?
**A.** 0.908

**Q.** What about the PBM binding z-score [4] of the same sequence?
**A.** 0.374

**Q.** And the PBM binding z-score [5]?
**A.** 0.585

**Q.** What about the PBM binding z-score [6] of the same sequence?
**A.** 2.53

**Q.** And the PBM binding z-score [7]?
**A.** 0.137

**Q.** What about the PBM binding z-score [8] of the same sequence?
**A.** 0.875

**Q.** With TCTTGTAGATCAACAGGAGGTTAAGAATGATCGA as the sequence, how does the PBM binding z-score [1] read?
**A.** 0.596

**Q.** And the PBM binding z-score [2]?
**A.** 1.13

**Q.** What about the PBM binding z-score [3] of the same sequence?
**A.** 0.374

**Q.** What about the PBM binding z-score [4] of the same sequence?
**A.** 0.333

**Q.** What about the PBM binding z-score [5] of the same sequence?
**A.** 0.964

**Q.** What about the PBM binding z-score [6] of the same sequence?
**A.** 0.774

**Q.** What about the PBM binding z-score [7] of the same sequence?
**A.** -0.347

**Q.** And the PBM binding z-score [8]?
**A.** 0.202

**Q.** Which results are given for CCTAGGAGGCCAATCTGGGTCACTCAAGGCTTGA?
**A.** PBM binding z-score [1]: 2.69; PBM binding z-score [2]: 1.66; PBM binding z-score [3]: 2.12; PBM binding z-score [4]: -0.07; PBM binding z-score [5]: 1.19; PBM binding z-score [6]: 4.21; PBM binding z-score [7]: 0.462; PBM binding z-score [8]: 0.0459

**Q.** With AATACAGGGTCACTAGGCCAGAGGAGGTACGAAT as the sequence, how does the PBM binding z-score [1] read?
**A.** 3.25

**Q.** What about the PBM binding z-score [2] of the same sequence?
**A.** 5.14

**Q.** What about the PBM binding z-score [3] of the same sequence?
**A.** 5.04

**Q.** And the PBM binding z-score [4]?
**A.** 2.54

**Q.** What about the PBM binding z-score [5] of the same sequence?
**A.** 5.66

**Q.** And the PBM binding z-score [6]?
**A.** 3.34

**Q.** What about the PBM binding z-score [7] of the same sequence?
**A.** 1.54

**Q.** What about the PBM binding z-score [8] of the same sequence?
**A.** 2.73

**Q.** How did the PBM binding z-score [1] turn out when AGCGAAAGGTCGACGAGGTGAGTATACACCGTTT was run?
**A.** 2.99

**Q.** What about the PBM binding z-score [2] of the same sequence?
**A.** 4.23

**Q.** And the PBM binding z-score [3]?
**A.** 4.03

**Q.** And the PBM binding z-score [4]?
**A.** 0.801

**Q.** And the PBM binding z-score [5]?
**A.** 4.4

**Q.** What about the PBM binding z-score [6] of the same sequence?
**A.** 3.75

**Q.** What about the PBM binding z-score [7] of the same sequence?
**A.** 0.716

**Q.** What about the PBM binding z-score [8] of the same sequence?
**A.** 0.753

**Q.** With CCTAGCAGGCCAGGGTCGCTCAAGCATTTCGCTT as the sequence, how does the PBM binding z-score [1] read?
**A.** 0.411

**Q.** And the PBM binding z-score [2]?
**A.** 0.213

**Q.** What about the PBM binding z-score [3] of the same sequence?
**A.** -0.184

**Q.** What about the PBM binding z-score [4] of the same sequence?
**A.** -0.345

**Q.** What about the PBM binding z-score [5] of the same sequence?
**A.** 0.948

**Q.** What about the PBM binding z-score [6] of the same sequence?
**A.** 1.23

**Q.** What about the PBM binding z-score [7] of the same sequence?
**A.** -0.279

**Q.** And the PBM binding z-score [8]?
**A.** -0.195
